Calls of active or inactive are those of the source. How the source made its calls: active means hit-call score of the fitted dose curve at least 0.9, where 1 is the maximum; inactive means score below 0.9.
These molecules were tested against human Adrenoceptor alpha2A Antagonism, ADRA2A (gene 150) (UniProt P08913) (assay: ERF_TW_GPCR_hADRA2A: Eurofins (ERF) G Protein-Coupled Receptor (GPCR) Radioligand Binding LeadHunter Assay for human Adrenoceptor alpha2A Antagonism).
Chain of human Adrenoceptor alpha2A Antagonism, ADRA2A (gene 150) (P08913 whole entry, looked up): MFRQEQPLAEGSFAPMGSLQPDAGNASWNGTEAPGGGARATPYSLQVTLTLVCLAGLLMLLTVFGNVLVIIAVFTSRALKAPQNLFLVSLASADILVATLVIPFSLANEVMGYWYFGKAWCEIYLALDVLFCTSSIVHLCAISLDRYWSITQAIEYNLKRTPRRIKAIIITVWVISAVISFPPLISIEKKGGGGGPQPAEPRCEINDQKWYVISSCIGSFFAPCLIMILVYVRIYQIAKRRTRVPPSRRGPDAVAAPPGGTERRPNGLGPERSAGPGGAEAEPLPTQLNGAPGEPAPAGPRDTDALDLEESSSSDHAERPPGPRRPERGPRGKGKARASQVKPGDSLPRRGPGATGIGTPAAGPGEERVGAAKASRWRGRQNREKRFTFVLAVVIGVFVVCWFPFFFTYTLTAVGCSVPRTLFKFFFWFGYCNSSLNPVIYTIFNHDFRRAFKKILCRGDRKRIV
Procedure: ERF_TW_GPCR_hADRA2A is a biochemical, single-readout assay that uses extracted gene-proteins in a cell-free assay. Measurements were taken 1 hour after chemical dosing in a 96-well plate. See alpha2A Human Adrenoceptor GPCR Binding (Antagonist Radioligand) Assay, Panlabs.ERF_TW_GPCR_hADRA2A is an assay component calculated from the ERF_TW_GPCR_hADRA2A assay. It is designed to measure radioligand binding using a type of binding reporter as detected by scintillation counting with radiometry technology.Data from the assay component ERF_TW_GPCR_hADRA2A was analyzed at the assay endpoint, ERF_TW_GPCR_hADRA2A, in the positive analysis fitting direction relative to DMSO as the negative control and baseline of activity. Using a type of binding reporter, loss-of-signal activity can be used to understand changes in radioligand binding as they relate to gene ADRA2A. To generalize the intended target to other relatable targets, this assay endpoint is annotated to the gpcr intended target family, where the subfamily is adrenoceptor.
Human recombinant adrenergic alpha2A receptors expressed in CHO-K1 cells are used in modified Tris-HCl buffer pH 7.4. A 2 ug aliquot is incubated with 1.5 nM [3H]Rauwolscine for 60 minutes at 25C. […] Receptors are filtered and washed, the filters are then counted to determine [3H]Rauwolscine specifically bound. […]
For `O=C(/C=C/c1ccc(O)cc1)CC(=O)/C=C/c1ccc(O)cc1`, the AC50 was 1140 nM (active).

Source: PubChem BioAssay AID2284146 (EPA ToxCast)
